# From PubChem BioAssay (NCATS)
# Where “and” joins values, the source holds several entries; their conditions need not be identical. Equal entries are not always repeated. Records with an inconclusive call do not appear. Where a call stands in place of a potency, no number is given. A structure can be active in one record and inactive in another. Calls of active or inactive are those of the source. Unless noted, calls follow the shape of the dose curve; as a rule, active = well fitted curve in the direction sought with a large enough effect; inconclusive = small, poorly fitted or top-dose-only effect, or another doubt; inactive = no such curve, though single readings can be large; an effect the other way counts as inactive or inconclusive.
# Columns and labels:
# [1] = target: Guanine nucleotide-binding protein G(i) subunit alpha-1 (Homo sapiens) (UniProt P63096); assay: qHTS Assay for Inhibitors of RGS12 GoLoco Motif Activity (Green Fluorophore) (AID 879); also: potency is read from the fitted curve at half-maximal effect
# Chain of Guanine nucleotide-binding protein G(i) subunit alpha-1 (Homo sapiens) (P63096 whole entry, looked up): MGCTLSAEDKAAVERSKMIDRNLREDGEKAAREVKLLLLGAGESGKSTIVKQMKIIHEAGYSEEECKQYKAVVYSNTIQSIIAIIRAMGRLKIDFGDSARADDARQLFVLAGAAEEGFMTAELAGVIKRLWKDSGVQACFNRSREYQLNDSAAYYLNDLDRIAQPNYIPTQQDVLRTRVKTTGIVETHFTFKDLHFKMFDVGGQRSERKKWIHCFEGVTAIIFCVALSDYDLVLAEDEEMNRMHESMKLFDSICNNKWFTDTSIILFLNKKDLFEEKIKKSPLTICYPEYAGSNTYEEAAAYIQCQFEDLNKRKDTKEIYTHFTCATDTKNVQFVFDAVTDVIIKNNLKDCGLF
# In short: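 Fluorescence polarization assay: 50 nM Gαi1 with 10 nM FITC-labeled RGS12 GoLoco peptide in 10 mM Tris pH 7.5, 150 mM NaCl, 0.1 mM GDP, 0.05% NP40, 10 min at room temperature with compound.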
# [2] = target: Cytochrome P450 2C9 (Homo sapiens) (UniProt P11712); assay: qHTS Assay for Inhibitors and Substrates of Cytochrome P450 2C9 (AID 883); also: nearly all actives have a fitted effect of over 60% in size
# Chain of Cytochrome P450 2C9 (Homo sapiens) (P11712 whole entry, looked up): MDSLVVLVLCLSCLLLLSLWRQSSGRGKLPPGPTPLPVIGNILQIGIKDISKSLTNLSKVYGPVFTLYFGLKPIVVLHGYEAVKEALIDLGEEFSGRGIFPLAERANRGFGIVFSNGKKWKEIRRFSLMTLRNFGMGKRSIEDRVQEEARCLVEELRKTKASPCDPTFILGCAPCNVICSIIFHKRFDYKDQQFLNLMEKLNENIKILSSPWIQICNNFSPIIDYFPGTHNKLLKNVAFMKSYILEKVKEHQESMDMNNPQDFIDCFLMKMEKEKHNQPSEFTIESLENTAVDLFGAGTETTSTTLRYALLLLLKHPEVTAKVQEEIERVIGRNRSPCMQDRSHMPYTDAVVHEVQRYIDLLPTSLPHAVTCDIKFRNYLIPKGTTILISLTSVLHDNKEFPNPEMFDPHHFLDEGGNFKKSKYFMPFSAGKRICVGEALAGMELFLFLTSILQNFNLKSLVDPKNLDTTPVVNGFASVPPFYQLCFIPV
# In short: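 Turnover of Luciferin-H (100uM, KM) by 10nM human CYP2C9 was measured over 60 min at 37C with NADPH regeneration; inhibitors and some substrates reduce luminescence. Data normalized to sulphaphenazole 57uM.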
# [3] = target: Cytochrome P450 3A4 (Homo sapiens) (UniProt P08684); assay: qHTS Assay for Inhibitors and Substrates of Cytochrome P450 3A4 (AID 884); also: series mostly up to about 57 µM; nearly all actives have a fitted effect of over 50% in size
# Chain of Cytochrome P450 3A4 (Homo sapiens) (P08684 whole entry, looked up): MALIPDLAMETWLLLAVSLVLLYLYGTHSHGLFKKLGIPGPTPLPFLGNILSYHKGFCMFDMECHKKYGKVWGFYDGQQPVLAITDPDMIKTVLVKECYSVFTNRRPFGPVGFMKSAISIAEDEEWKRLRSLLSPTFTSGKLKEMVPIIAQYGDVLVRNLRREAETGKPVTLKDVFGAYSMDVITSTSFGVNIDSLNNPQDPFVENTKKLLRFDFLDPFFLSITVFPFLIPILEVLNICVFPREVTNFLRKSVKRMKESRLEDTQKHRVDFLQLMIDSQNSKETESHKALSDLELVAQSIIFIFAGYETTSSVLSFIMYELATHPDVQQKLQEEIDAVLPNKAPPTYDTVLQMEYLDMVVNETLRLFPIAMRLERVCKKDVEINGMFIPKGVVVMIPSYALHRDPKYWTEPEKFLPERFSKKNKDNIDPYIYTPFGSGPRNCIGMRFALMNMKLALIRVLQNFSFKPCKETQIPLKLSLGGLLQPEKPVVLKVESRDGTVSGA
# In short: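 20 nM human CYP3A4 with 25 uM Luciferin-PPXE (at KM) in 200 mM KPO4, preincubated 10 min with compound; NADPH regeneration started a 60 min RT reaction. Luciferin detected by luminescence, normalized to 57 uM ketoconazole as full inhibition.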
# [4] = target: Cytochrome P450 2D6 (Homo sapiens) (UniProt P10635); assay: qHTS Assay for Inhibitors and Substrates of Cytochrome P450 2D6 (AID 891); also: nearly all actives have a fitted effect of over 60% in size; also: potency is read from the fitted curve at half-maximal effect
# Chain of Cytochrome P450 2D6 (Homo sapiens) (P10635 whole entry, looked up): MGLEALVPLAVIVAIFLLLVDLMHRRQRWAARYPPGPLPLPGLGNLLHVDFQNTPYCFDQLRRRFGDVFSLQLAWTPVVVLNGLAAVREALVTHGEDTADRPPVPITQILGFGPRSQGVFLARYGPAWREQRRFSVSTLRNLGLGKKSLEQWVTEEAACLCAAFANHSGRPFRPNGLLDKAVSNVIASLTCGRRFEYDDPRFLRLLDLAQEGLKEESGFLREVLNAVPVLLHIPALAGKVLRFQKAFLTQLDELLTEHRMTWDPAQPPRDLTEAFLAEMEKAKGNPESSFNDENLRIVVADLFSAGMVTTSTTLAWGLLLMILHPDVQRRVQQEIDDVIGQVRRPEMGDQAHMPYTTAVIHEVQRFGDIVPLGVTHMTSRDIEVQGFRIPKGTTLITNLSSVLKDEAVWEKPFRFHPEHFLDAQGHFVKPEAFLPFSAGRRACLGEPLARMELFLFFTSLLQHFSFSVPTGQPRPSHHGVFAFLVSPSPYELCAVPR
# In short: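 Human CYP2D6 (5 nM) with 30 uM Luciferin-ME EGE (at Km) in 100 mM KPO4, compound preincubated 10 min, then NADPH regeneration system for 60 min at room temperature. Luciferin read by luminescence; normalized to 1.43 uM quinidine.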
# [5] = qHTS Assay for Identification of Small Molecule Antagonists for NFkB Signaling Pathway (AID 895; active = well fitted inhibition curve with a large enough effect in the signal ratio, with a control signal flat, not every such curve was filed as active; the % refers to the signal ratio; also: potency is read from the fitted curve at half-maximal effect)
# In short: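 Beta-lactamase reporter read-out (460 and 530 nm emission ratio, 405 nm excitation, 2 hrs substrate loading RT) after 5 hr stimulation with 10 pM TNF alpha in compound-treated NFkB-bla ME-180 cells in low-serum medium.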
# [6] = target: Cytochrome P450 2C19 (Homo sapiens) (UniProt P33261); assay: qHTS Assay for Inhibitors and Substrates of Cytochrome P450 2C19 (AID 899); also: nearly all actives have a fitted effect of over 60% in size; also: potency is read from the fitted curve at half-maximal effect
# Chain of Cytochrome P450 2C19 (Homo sapiens) (P33261 whole entry, looked up): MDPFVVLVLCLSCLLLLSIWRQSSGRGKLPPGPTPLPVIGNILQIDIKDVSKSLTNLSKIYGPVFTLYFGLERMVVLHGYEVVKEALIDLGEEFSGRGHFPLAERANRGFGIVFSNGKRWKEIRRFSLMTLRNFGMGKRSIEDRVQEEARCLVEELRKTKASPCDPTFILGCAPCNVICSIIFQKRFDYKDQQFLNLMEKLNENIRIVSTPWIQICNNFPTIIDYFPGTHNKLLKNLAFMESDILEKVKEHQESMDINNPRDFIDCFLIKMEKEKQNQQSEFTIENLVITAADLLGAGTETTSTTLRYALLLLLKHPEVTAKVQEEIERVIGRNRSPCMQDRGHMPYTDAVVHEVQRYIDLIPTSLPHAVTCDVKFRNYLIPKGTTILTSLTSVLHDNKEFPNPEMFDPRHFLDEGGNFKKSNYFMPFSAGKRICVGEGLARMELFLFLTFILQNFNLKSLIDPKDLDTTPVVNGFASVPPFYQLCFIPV
# In short: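 Reactions contain 5nM enzyme, 10uM Luciferin-H EGE (KM) and 50mM KPO4; compound preincubates 10 min at 37C, NADPH regeneration starts turnover for 60 min. Luminescence after detection reagent gives activity.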
# [7] = Confirmation and Secondary Assay for Modulators of Hemoglobin Beta Chain Splicing at IVS2 654 locus (AID 910);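 also: HeLa cells stably carrying EGFP split by mutant beta-globin IVS2-654 intron; per-well total GFP intensity by laser scanning cytometry after 2-day treatment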
# In short: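 Readout: per-well total peak green fluorescence (488 nm ex, 500–520 nm em) from objects 5–250 µm, reflecting correct splicing of an EGFP-654 reporter. Compounds were applied for 2 days at 37 °C to overnight-plated HeLa EGFP-654 cells; controls were DMSO and 500 nM IVS2-654 PNA.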
# [8] = qHTS Assay for Identification of Small Molecule Agonists for Hypoxia Response Element Signaling Pathway (AID 914; active = well fitted activation curve with a large enough effect in the signal ratio, with a control signal flat, not every such curve was filed as active; the % refers to the signal ratio); conditions: ME-180 (cervical carcinoma) HRE-bla reporter, beta-lactamase ratio, CoCl2, 17 h; stronger effect = higher value
# In short: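 Read-out: CCF4 FRET ratio of 460nm to 530nm emission (excitation 405nm) after 2.5 hours at room temperature, taken from HRE-bla ME-180 cells that had been exposed to compound and EC50 CoCl2 for 17 hours.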
# [9] = qHTS Assay for Identification of Small Molecule Agonists for Thrombopoietin (TPO) Signaling Pathway (AID 917)
# In short: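 Activators of TPO signaling were sought in murine Ba/F3 cells transfected with the human receptor, using a luciferase gene driven by the Glycoprotein IIb promoter; 24-hr compound exposure at 37 C alongside 26 pM TPO, in IL-3-free medium.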
# [10] = Confirmation and Secondary Assay for Modulators of Hemoglobin Beta Chain Splicing at IVS2 705 locus (AID 930);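 also: HeLa cells stably expressing the EGFP-705 splicing reporter; GFP fluorescence per well restored by corrected splicing of the IVS2-705 intron in EGFP; series mostly up to about 46 µM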
# In short: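 HeLa EGFP-705 reporter; 500 cells/well, o/n 37C 5% CO2; cpd 2 d; 488 ex/500-520 em laser scan; total peak GFP intensity/well. Ref: 500 nM […] antisense PNA.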
# [11] = target: Pyruvate kinase (Leishmania mexicana) (UniProt Q27686); assay: qHTS Validation Assay for Inhibitors of Leishmania Mexicana Pyruvate Kinase (AID 945); also: potency is read from the fitted curve at half-maximal effect
# Chain of Pyruvate kinase (Leishmania mexicana) (Q27686 2-499 E452W): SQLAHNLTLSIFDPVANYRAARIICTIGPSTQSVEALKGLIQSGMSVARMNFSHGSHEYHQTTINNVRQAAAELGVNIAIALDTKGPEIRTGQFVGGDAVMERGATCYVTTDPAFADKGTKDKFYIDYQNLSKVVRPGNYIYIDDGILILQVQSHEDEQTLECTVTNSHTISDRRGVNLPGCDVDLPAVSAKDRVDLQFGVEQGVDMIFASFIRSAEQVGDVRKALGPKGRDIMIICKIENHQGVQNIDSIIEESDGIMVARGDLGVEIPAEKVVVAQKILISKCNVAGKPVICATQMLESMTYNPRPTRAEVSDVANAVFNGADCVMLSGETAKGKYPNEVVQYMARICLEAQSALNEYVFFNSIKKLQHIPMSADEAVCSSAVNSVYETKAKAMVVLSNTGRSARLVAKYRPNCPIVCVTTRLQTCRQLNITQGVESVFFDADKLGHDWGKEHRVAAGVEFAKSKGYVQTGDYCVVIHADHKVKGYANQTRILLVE
# In short: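 Substrate mix (0.5 mM PEP, 0.1 mM ADP, 7 mM MgCl2, 50 mM KCl, pH 7.2 imidazole) received compound by pin tool, then 0.2 nM LmPYK E451W. After 1 h at room temperature, PKLight was added and luminescence measured.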
# [12] = target: Cytochrome P450 3A4 (Homo sapiens) (UniProt P08684); assay: qHTS Assay for Activators of Cytochrome P450 3A4 (AID 885); also: nearly all actives have a fitted effect of over 65% in size
# In short: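 Human CYP3A4 (20 nM) with Luciferin-PPXE at 25 uM (its KM) in 200 mM KPO4; 10 min compound preincubation, then NADPH regeneration and 60 min reaction at RT. Luciferin read by luminescence; normalized to 57 uM ketoconazole full inhibition.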
# [13] = Cellular Toxicity (caspase-3) N2a (AID 665);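 also: compound exposure lasted 16 h at 37 °C before readout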
# In short: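 N2a cells, 1500/well, 5 h settle at 37 °C; cpd 16 h, 37 °C; Caspase-Glo 3/7, 1 h RT; luminescence. Norm: DMSO = 0, 10 uM staurosporine = 100%. AC50, Hill fit.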
# [14] = Cellular Toxicity (caspase-3) NIH 3T3 (AID 666)
# In short: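 Luminescence from aminoluciferin released by caspase-3/7 cleavage of a peptide substrate served as read-out. Mouse fibroblast NIH 3T3 cells were exposed to compounds over a concentration range for 16 hours, and AC50 values came from standard Hill modelling.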
# [15] = Cellular Toxicity (caspase-3) Renal Proximal Tubule (AID 667);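 also: cells exposed to compound for 16 hours at 37 °C before detection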
# In short: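 Luminescent caspase 3/7 signal from peptide-aminoluciferin cleavage measures apoptosis in freshly isolated rat kidney proximal tubule cells after 16 h compound exposure. Concentration-response data are normalized to DMSO and 10 uM staurosporine, and AC50 values come from Hill equation fits.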
# [16] = Cell Viability - LYMP2-001 (AID 921);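 also: series mostly up to about 92 µM; cells exposed to compound for 24 h at 37 °C; nearly all actives have a fitted effect of over 70% in size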
# In short: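 CellTiter-Glo luminescence (intracellular ATP) after 24 hr compound exposure at 37 C, 2500 lymphoblastoid cells/well in complete medium. AC50 fitted with standard Hill equation; tetraoctylammonium bromide positive control.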
# [17] = target: Muscarinic acetylcholine receptor M1 (Rattus norvegicus) (UniProt P08482); assay: qHTS Assay for Antagonists of Acetylcholine Muscarinic M1 Receptor: Measurement of IP-One Response (AID 944); also: nearly all actives have a fitted effect of over 75% in size; also: potency is read from the fitted curve at half-maximal effect
# Chain of Muscarinic acetylcholine receptor M1 (Rattus norvegicus) (P08482 whole entry, looked up): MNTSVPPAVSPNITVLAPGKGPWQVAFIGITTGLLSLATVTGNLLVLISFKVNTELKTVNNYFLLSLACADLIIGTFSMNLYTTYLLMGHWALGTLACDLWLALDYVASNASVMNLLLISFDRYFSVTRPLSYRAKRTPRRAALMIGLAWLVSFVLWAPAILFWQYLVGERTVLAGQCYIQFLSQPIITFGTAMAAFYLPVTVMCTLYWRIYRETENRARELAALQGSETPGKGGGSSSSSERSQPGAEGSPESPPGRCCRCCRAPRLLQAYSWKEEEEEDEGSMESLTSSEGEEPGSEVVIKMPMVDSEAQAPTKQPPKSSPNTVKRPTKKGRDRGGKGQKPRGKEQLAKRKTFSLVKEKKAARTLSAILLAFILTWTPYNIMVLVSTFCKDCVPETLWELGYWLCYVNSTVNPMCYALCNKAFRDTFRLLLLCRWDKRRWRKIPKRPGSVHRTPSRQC
# In short: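 M1-CHO (rat), 2000 cells/well, overnight recovery; cpd 10 min; carbachol EC80 (200 nM), 30 min, HEPES buffer + 50 mM LiCl pH 7.4; IP-One HTRF, Ex 337, Em 620/665 nm.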
# [18] = MultiTox-Fluor Cytotoxicity Assay - LYMP1-001 - Dead Cells (AID 946)
# In short: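 LYMP1-001 lymphoblastoid cells (2500/well) treated 16 h at 37 C. Dead-cell protease cleavage of bis-AAF-R110 read at Ex/Em 485/520. Normalized to DMSO and 15 uM tetraoctylammonium bromide; AC50 from Hill fits.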
# [19] = target: Muscarinic acetylcholine receptor M1 (Rattus norvegicus) (UniProt P08482); assay: qHTS Assay for Antagonists of Acetylcholine Muscarinic M1 Receptor: Kinetic Measurement of Intracellular Calcium Response (AID 943); also: nearly all actives have a fitted effect of over 75% in size; also: potency is read from the fitted curve at half-maximal effect
# In short: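 Rat M1-CHO cells, 2000/well, overnight → Fluo-4 no-wash dye with probenecid, 1 h 37C → compound 10 min, room temp → basal read 6 s → carbachol EC80 (100 nM) → 4 min kinetic read; peak/basal.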
# [20] = qHTS Assay for Identification of Small Molecule Antagonists for Thrombopoietin (TPO) Signaling Pathway (AID 918); conditions: TPO-dependent cell signaling reporter, antagonist mode; also: potency is read from the fitted curve at half-maximal effect; nearly all actives have a fitted effect of over 60% in size
# In short: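 Ba/F3 (murine, hTPO-R, GPIIb-luc reporter); overnight IL-3 withdrawal; cpd + TPO 26 pM final (EC50); 24 h 37 C/5% CO2; Steadylite luminescence after 10 min RT.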
smiles,measurement,setting,value
CC(=O)Nc1nnc(S(N)(=O)=O)s1,Potency,[1],inactive
same,Potency,[2],inactive
same,outcome,[3],inactive
same,Potency,[4],inactive
same,Potency,[5],inactive
same,Potency,[6],inactive
same,outcome,[7],inactive
same,activation,[8],10.9% (inactive) and -10.2% (inactive) and -6.49% (inactive)
same,outcome,[9],inactive
same,outcome,[10],inactive
same,Potency,[11],inactive
CN(C(=O)CCCOc1ccc2[nH]c(=O)ccc2c1)C1CCCCC1,Potency,[1],inactive
same,Potency,[2],inactive
same,Potency,[12],inactive
same,Potency,[4],inactive
same,Potency,[6],inactive
same,outcome,[9],inactive
CN=C(NC#N)NCCSCc1nc[nH]c1C,outcome,[13],inactive
same,outcome,[14],inactive
same,outcome,[15],inactive
same,Potency,[1],inactive
same,Potency,[2],inactive
same,Potency,[4],inactive
same,Potency,[6],inactive
same,outcome,[7],inactive
same,outcome,[9],inactive
same,outcome,[16],inactive
same,Potency,[17],inactive
same,Potency,[11],inactive
same,outcome,[18],inactive
COC(=O)[C@@H](N)Cc1ccc(O)c(O)c1,Potency,[1],inactive
same,Potency,[12],inactive
same,Potency,[19],inactive
same,Potency,[11],inactive
O=C(CCNNC(=O)c1ccncc1)NCc1ccccc1,Potency,[1],inactive
same,Potency,[12],inactive
same,Potency,[6],inactive
same,outcome,[9],inactive
same,Potency,[19],inactive
same,Potency,[17],inactive
CCn1nc(C(=O)O)c(=O)c2cc3c(cc21)OCO3,Potency,[1],inactive
same,outcome,[7],inactive
same,outcome,[9],inactive
Cc1ccc(S(=O)(=O)NC(=O)NN2CCCCCC2)cc1,Potency,[1],inactive
same,outcome,[7],inactive
same,outcome,[9],inactive
same,Potency,[17],inactive
same,Potency,[11],inactive
Cc1nc2c([nH]1)c(=O)n(C)c(=O)n2Cc1ccco1,Potency,[1],inactive
same,Potency,[5],0.0631 µM (active)
same,Potency,[6],inactive
same,outcome,[9],inactive
same,Potency,[17],inactive
CN(C)CCCN1c2ccccc2Sc2ccccc21,Potency,[1],inactive
same,outcome,[7],inactive
Cc1nc2sccn2c(=O)c1CCN1CCC(=C(c2ccc(F)cc2)c2ccc(F)cc2)CC1,Potency,[1],inactive
same,Potency,[12],inactive
same,Potency,[4],10 µM (active)
same,Potency,[5],5.01 µM (active)
same,outcome,[9],inactive
same,Potency,[19],3.16 µM (active)
same,Potency,[17],15.8 µM (active)
same,Potency,[11],inactive
c1cnc(N2CCN(Cc3ccc4c(c3)OCO4)CC2)nc1,Potency,[1],inactive
same,Potency,[12],inactive
same,Potency,[4],0.199 µM (active)
same,Potency,[6],2 µM (active) and 631 nM (active)
same,outcome,[9],inactive
same,Potency,[19],14.1 µM (active)
same,Potency,[11],inactive
C[n+]1cc2c3c(ccc2c2ccc4cc5c(cc4c21)OCO5)OCO3,Potency,[1],12.6 µM (active)
same,Potency,[12],inactive
same,Potency,[5],10 µM (active)
same,Potency,[6],6.31 µM (active)
same,outcome,[7],inactive
same,Potency,[20],1 µM (active)
same,Potency,[17],12.6 µM (active)
same,Potency,[11],10 µM (active)
O=C1NCN(c2ccccc2)C12CCN(CCCC(c1ccc(F)cc1)c1ccc(F)cc1)CC2,Potency,[1],inactive
same,Potency,[12],inactive
same,Potency,[4],1.58 µM (active)
same,Potency,[20],12.6 µM (active)
CCOC(=O)c1cnc2c(cnn2CC)c1NN=C(C)C,Potency,[1],inactive
same,Potency,[12],inactive
same,outcome,[9],inactive
same,Potency,[19],inactive
same,Potency,[11],inactive
FC(F)(F)c1ccccc1-n1ccnc1,Potency,[1],inactive
same,Potency,[4],6.31 µM (active)
same,outcome,[7],inactive
same,outcome,[9],inactive
same,Potency,[17],inactive
same,Potency,[11],inactive
CCN(CC)CCNC(=O)c1ccc(NC(C)=O)cc1,Potency,[1],inactive
same,outcome,[7],inactive
same,outcome,[9],inactive
same,Potency,[19],inactive
same,Potency,[11],inactive
CCCCNc1c(C(=O)OCC)c(C)nc2c1cnn2CC,Potency,[1],inactive
same,Potency,[12],inactive
same,Potency,[4],inactive and 199 nM (active)
same,Potency,[17],inactive
CCn1cc(C(=O)O)c(=O)c2cc3c(cc21)OCO3,Potency,[1],inactive
same,outcome,[3],inactive
same,outcome,[7],inactive
same,outcome,[9],inactive
same,Potency,[17],inactive
CN1CCN(C2=Nc3ccccc3Oc3ccc(Cl)cc32)CC1,Potency,[1],inactive
same,Potency,[12],inactive
same,Potency,[5],inactive
same,outcome,[7],inactive
same,outcome,[9],inactive
same,Potency,[19],0.282 µM (active)
same,Potency,[17],3.16 µM (active)
same,Potency,[11],inactive
